# According to PubChem BioAssay AID1476 (National Center for Advancing Translational Sciences (NCATS), 2009):
# In all, about 200,000 compounds went through this assay and about 4,500 (2.2%) were called active. Not shown: some 12% with an inconclusive outcome. The sample holds actives, similar compounds and a random draw of the others, so the mix is not that of the screen. Calls come from the whole dose curve; as a rule, active = well fitted inhibition curve with a large enough effect; inconclusive = small, poorly fitted or top-dose-only effect, or effect the other way; inactive = flat fitted curve, though single readings scatter.
# Target: Cruzipain (Trypanosoma cruzi) (UniProt P25779)
# Assay: qHTS Assay for Promiscuous and Specific Inhibitors of Cruzain (without detergent); note: nearly all actives have a fitted effect of over 40% in size;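 for max response, negative = inhibition: plate controls were enzyme without inhibitor for no effect and buffer without enzyme for full effect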
# Conditions: purified cruzain, Z-FR-AMC fluorescence, no detergent
# How it was run: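 Purified cruzain at 1.5 nM, pre-incubated 15 min with compound at room temperature in 100 mM sodium acetate pH 5.5, 5 mM DTT, 0.00005% Triton X-100. Reaction started with 2 uM Z-FR-AMC; AMC fluorescence increase over 60 s gives rate.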
# Potency is the fitted concentration of half-maximal effect.
# Chain of Cruzipain (Trypanosoma cruzi) (P25779 123-467 limits assumed): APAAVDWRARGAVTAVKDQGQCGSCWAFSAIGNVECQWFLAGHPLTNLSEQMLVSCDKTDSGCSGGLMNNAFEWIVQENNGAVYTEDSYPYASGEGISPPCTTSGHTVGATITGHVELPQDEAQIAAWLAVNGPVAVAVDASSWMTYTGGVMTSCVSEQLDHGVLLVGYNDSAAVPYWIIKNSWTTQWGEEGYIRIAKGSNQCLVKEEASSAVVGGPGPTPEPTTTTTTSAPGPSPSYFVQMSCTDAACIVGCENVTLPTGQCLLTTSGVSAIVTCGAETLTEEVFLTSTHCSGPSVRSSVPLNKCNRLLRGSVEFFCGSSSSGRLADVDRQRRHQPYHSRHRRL
SMILES,"max response, negative = inhibition",Potency
COc1ccccc1NC(=O)c1oc2ccccc2c1NC(=O)C(C)C,-10.9% (inactive),–
CC1=C(c2ccc(F)cc2)S(=O)(=O)N=C1N1CCC(C(=O)NCCc2ccccc2C)CC1,-2.21% (inactive),–
COC(=O)c1c(NC(=O)CN2CCN(S(=O)(=O)c3ccccc3[N+](=O)[O-])CC2)sc2c1CCC(C)C2 (configuration not stated),–,10 µM (active)
COc1ccc(/C=N/NC(=O)c2ccccc2)cc1OS(=O)(=O)c1ccccc1,-2.21% (inactive),–
Cc1cc(NS(=O)(=O)c2ccc(NC(=O)c3ccccc3C)cc2)nc(C)n1,11.3% (inactive),–
O=C(Nc1ccc(F)cc1F)c1ccc2c(=O)n3c(nc2c1)CCCCC3,-3.34% (inactive),–
O=C(NNc1c2ccccc2nc2ccccc12)c1cc2ccccc2cc1O,–,7.94 µM (active)
CCOC(=O)c1ccc(NC2=CC(c3ccc(OCC)cc3)N(c3ccc(C(=O)OCC)cc3)C2=O)cc1 (configuration not stated),-9.29% (inactive),–
N/C(=N\c1nc2ccccc2o1)NC(=O)C(Cc1ccccc1)N1C(=O)c2ccccc2C1=O (configuration not stated),–,25.1 µM (active)
CN(CCCC(=O)Nc1nccs1)S(=O)(=O)c1ccc(Cl)cc1,-7.25% (inactive),–
COc1ccc(OC)c(-n2nnc3c(sc4nc(C)c(Br)c(C)c43)c2=O)c1,15.9% (inactive),–
Nc1nc(SCc2ccccc2Cl)n[nH]1,3.93% (inactive),–
Cc1cc(C)nc(N(C#N)CC(=O)Nc2ccccc2)n1,5.89% (inactive),–
O=C(CSc1nc2ccccc2o1)N1CCN(c2ccccc2)CC1,-4.7% (inactive),–
Cc1cc(C)cc(NC(=O)CSc2oc(-c3ccccc3)nc2S(=O)(=O)c2ccc(Cl)cc2)c1,-6.39% (inactive),–
CCN(CC)CCNC(=O)c1cc2c(=O)oc3ccc(C)cc3c2s1,-5.21% (inactive),–
CC(C)(C)c1ccc(C(=O)NCC(=O)OCN2C(=O)c3ccccc3C2=O)cc1,8.73% (inactive),–
COc1ccccc1/C=C/c1nc(C#N)c(NC(C)c2ccccc2)o1 (configuration not stated),-27.6% (inactive),–
CC(=O)CCC(=O)c1ccc2ccccc2c1,1.86% (inactive),–

SMILES,"max response, negative = inhibition",Potency
COc1ccc(C(=O)Nc2nc(-c3ccc(OC)cc3)c(-c3ccc([N+](=O)[O-])cc3)s2)cc1,–,7.94 µM (active)
Cn1c(=O)n(C)c2cc(C(=O)Nc3ccc4c(c3)OCO4)ccc21,-14% (inactive),–
COCCNc1ncnc2c1c(-c1ccccc1)cn2-c1ccc(C)c(Cl)c1,6.98% (inactive),–
CC(=O)c1cccc(NC(=O)CSc2nc3c(c(=O)[nH]2)CCC3)c1,-3.06% (inactive),–
Cc1cc(C)c(NC(=O)Cn2c(SCC(=O)NCc3ccccc3)nc3ccccc32)c(C)c1,7.19% (inactive),–
O=C(Nc1ccc2c(c1)CCC2)c1cccc(S(=O)(=O)Nc2ccccc2Cl)c1,-19.6% (inactive),–
COc1ccc(C)cc1Nc1nc(-c2c(C)[nH]c3ccccc23)cs1,–,25.1 µM (active)
Cc1ccc(N2C(=O)C3N=NN(CC(=O)N4N=C(c5cccc6ccccc56)CC4c4ccccc4)C3C2=O)cc1 (configuration not stated),–,7.94 µM (active)
COc1ccc(OCCCC(=O)NCCc2ccccc2)cc1,-1.93% (inactive),–
CCOc1ccc(-n2c(SCC(=O)NCc3ccccc3)nc3n[nH]c(C)c3c2=N)cc1,6.06% (inactive),–
Cc1ccc(C)c(NC(=O)C(OC(=O)c2ccc(C)s2)c2ccccc2)c1 (configuration not stated),12.2% (inactive),–
CCOC(=O)c1sc(=S)n2c1[nH]c(=O)c1ccc(C(=O)OC)cc12,–,25.1 µM (active)
CCOc1ccc(C2C(C(=O)Nc3ccc(Cl)cc3)=C(C)Nc3nc(C(F)(F)F)nn32)cc1 (configuration not stated),3.69% (inactive),–
CCOC(=O)N1CCN(Cc2oc(CO)cc(=O)c2O)CC1,–,1.58 µM (active)
COC(=O)c1sccc1NC(=O)COc1ccc(Cl)cc1,-7.31% (inactive),–
Cc1ccc(NC(=S)NC2CCCC2)cc1,-5.53% (inactive),–
COc1ccc(OC)c(C2C3=C(N=c4s/c(=C\c5cccc(O)c5)c(=O)n42)c2ccccc2CC3)c1 (configuration not stated),–,3.16 µM (active)
c1ccc2[nH]c(NCCN3CCOCC3)nc2c1,-8.64% (inactive),–
O=C(CC1(O)C(=O)N(CN2CCOCC2)c2ccccc21)c1ccccc1 (configuration not stated),2.42% (inactive),–

SMILES,"max response, negative = inhibition",Potency
Cc1ccc(-c2nn3c(=O)cc(CN4CCN(C(=O)Nc5cccc(C(F)(F)F)c5)CC4)nc3s2)cc1,-9.63% (inactive),–
COC(=O)c1ccc(-c2nc3cc(NC(C)=O)ccc3o2)cc1,5.54% (inactive),–
Cc1noc2ncnc(NCc3ccccc3Cl)c12,-9.31% (inactive),–
Cc1ccc(CNC(=O)CCc2c(C)nn(-c3ccc(N4CCCC4)nn3)c2C)cc1,-1.47% (inactive),–
Cc1ccc(Nc2c(-c3ccc(Cl)cc3)nc3sccn23)c(C)c1,–,31.6 µM (active)
COc1ccccc1C(=O)N1CC2(C)CC1CC(C)(C)C2 (configuration not stated),16.4% (inactive),–
Cc1ccc(OCC(=O)OCc2cc(=O)n3nc(C4CC4)sc3n2)cc1,-8.05% (inactive),–
COc1ccc(C2CC(c3ccccc3)=NN2C(=O)c2ccc(Cl)c([N+](=O)[O-])c2)cc1 (configuration not stated),–,10 µM (active)
CCCc1nnc(NC(=O)c2cccs2)s1,0.875% (inactive),–
COc1ccc(C(=O)Nc2ncc3c(n2)-c2ccccc2CC3)cc1,-8% (inactive),–
Cc1cccc(C(=O)NCCc2nc3ccccc3n2Cc2ccccc2Cl)c1,15.2% (inactive),–
COc1cc(NC(=O)CCNC(=O)Cn2ccc3ccccc3c2=O)cc(OC)c1OC,-10.9% (inactive),–
COc1ccccc1-c1cc(C(F)(F)F)nc(S(=O)(=O)CCCC(=O)Nc2cc(C)ccc2O)n1,-0.825% (inactive),–
Cc1cc(C)cc(OCc2nnc(SCC(=O)Nc3ccccc3)o2)c1,4.82% (inactive),–
COc1ccc(-c2nn3c(=O)cc(CN4CCN(C(=O)c5ccc(OC)c(OC)c5)CC4)nc3s2)cc1,-11% (inactive),–
CCOC(=O)CNC(=O)c1cc2c(=O)n3cccc(C)c3nc2s1,-17.8% (inactive),–
Cc1ccccc1CN1CCC(CNC(=O)c2cc3ccc4cccnc4c3[nH]2)CC1,-9.74% (inactive),–
CS(=O)(=O)c1ccc2nc(NC(=O)C3CCCCC3)sc2c1,6.38% (inactive),–
COc1ccc(CNC(=O)c2ccc3c(c2)nc2n3CCOC2)c(OC)c1,-7.25% (inactive),–
